In PubChem BioAssay:
Calls of active or inactive are those of the source. Unless noted, the rule behind the calls is not given here.

How the values were obtained:
[1] = test system: XIP peptide (Xip251-270) binding; test: XIP fragment 251-270 binding compounds – biochemical, small-molecule microarray, fluorescence 635/667 nm, 0.1 µg/mL protein, primary screen (AID 1182); settings: fluorescent protein binding, 635 nm, higher = more signal, called active from +8 up or from −8 down
XIP peptide (Xip251-270) = test: compounds binding XIP fragment 251-270 – biochemical, small-molecule microarray, fluorescence 635/667 nm, 0.5 µg/mL protein, primary screen (AID 1183); settings: fluorescence 635 nm, higher = more signal
[2] = blood-stage malaria parasite viability loss – strain 3D7, DAPI fluorescence, 100 nL, primary screen (AID 1184);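 note: parasites grown inside human red blood cells in medium with human serum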; settings: P. falciparum 3D7 growth, 3 d, higher = more signal
[3] = target: Homeobox protein Hox-A13 (Mus musculus) (UniProt Q62424); test: disruptors of Hoxa13 oligonucleotide interaction – biochemical, fluorescence polarization, labeled oligonucleotide, primary screen (AID 1185); settings: Hoxa13:DNA binding, 15 min, higher = more signal, called active from +8 up or from −8 down
[4] = blockers of DNA damage checkpoint Chk1 activation – imaging, HeLa, hydroxyurea, phospho-Chk1 antibody, percent positive cells, primary screen (AID 1186); settings: hydroxyurea-induced phospho-Chk1 immunofluorescence imaging, higher = more signal
[5] = blockers of DNA damage checkpoint Chk1 activation – imaging, HeLa, hydroxyurea, phospho-Chk1 nuclear intensity, primary screen (AID 1187); settings: hydroxyurea-induced phospho-Chk1 immunofluorescence imaging, higher = more signal

Chain of Homeobox protein Hox-A13 (Mus musculus) (Q62424 whole entry, looked up): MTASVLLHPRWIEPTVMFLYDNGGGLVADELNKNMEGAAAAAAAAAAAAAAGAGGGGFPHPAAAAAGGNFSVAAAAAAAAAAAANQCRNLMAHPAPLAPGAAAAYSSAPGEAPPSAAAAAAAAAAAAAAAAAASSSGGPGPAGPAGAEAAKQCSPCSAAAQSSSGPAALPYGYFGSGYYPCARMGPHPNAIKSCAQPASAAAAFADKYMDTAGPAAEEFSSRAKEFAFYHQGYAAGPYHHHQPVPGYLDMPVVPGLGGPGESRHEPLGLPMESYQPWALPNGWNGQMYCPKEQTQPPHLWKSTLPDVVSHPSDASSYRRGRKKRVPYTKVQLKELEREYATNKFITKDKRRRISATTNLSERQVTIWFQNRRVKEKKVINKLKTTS

Row | SMILES | composite z-score [1] | composite z-score (XIP peptide (Xip251-270)) | z-score [2] | z-score [3] | z-score [4] | z-score [5]
1 | COc1cc2c(cc1O)C(C1CC1)N(Cc1cc3c(cc1Br)OCO3)CC2 (centres undefined) | 0.411 (inactive) | 0.479 | -2.44 | -5.54 (inactive) | -0.174 (inactive) | 0.285 (inactive)
2 | [N-]=[N+]=NCc1ccccc1[C@@H]1OC(c2ccc(OCCCO)cc2)=N[C@]1(CCS(=O)(=O)c1ccccc1)C(=O)NCCN1CCOCC1 | 1.16 (inactive) | 0.853 | -2.19 | -2.41 (inactive) | 0.0054 (inactive) | -0.373 (inactive)
3 | CCOC(=O)[C@H]1C/C=C/C[C@H](C(=O)OCC)C(=O)O[C@H]2[C@@H](OC)O[C@H](CO)[C@@H](OC(=O)Nc3ccc(C#N)cc3)[C@@H]2OC1=O | 1.09 (inactive) | 0.84 | -2.07 | -1.69 (inactive) | -0.892 (inactive) | -1.88 (inactive)
4 | COc1ccc(CCN2C(=O)[C@@]3(c4ccc([N+](=O)[O-])cc4)CC(=O)N(C4CCCCC4)[C@@H]3c3ccc(CO)cc32)cc1 | 1.23 (inactive) | 0.311 | 0.706 | -0.544 (inactive) | 0.135 (inactive) | -0.0588 (inactive)
5 | O=C1[C@H]2C=C(Br)[C@H](C[C@@H]2OCCCCO)[C@@]12CO2 | 0.091 (inactive) | 0.141 | -0.234 | -1.71 (inactive) | -0.0513 (inactive) | -0.265 (inactive)
6 | COc1ccc(C(=O)Nc2ccc(CN3C(=O)[C@@]4(O[C@@H](CCO)[C@H]([Si](C)(C)c5ccc(OC)cc5)[C@H]4C)c4ccccc43)cc2)cc1 | 0.264 (inactive) | 0.758 | -2.74 | -1.17 (inactive) | -0.0822 (inactive) | -0.0421 (inactive)
7 | C[C@@]1([C@@H](NC(=O)c2ccccc2)c2ccc(-c3ccccc3)cc2)C[C@H]1C1CCCCC1 | 0.192 (inactive) | -1.44 | -0.206 | -0.0623 (inactive) | 0.664 (inactive) | -0.296 (inactive)
8 | CN1C(=O)C2C=CC(C(O)c3ccccc3)N(Nc3ccccc3)C2C1=O (centres undefined) | 0.599 (inactive) | 0.357 | -0.206 | -2.83 (inactive) | 0.861 (inactive) | 0.163 (inactive)
9 | COCC(=C=CC[C@@H](O)c1ccccc1OCCO)C[C@@H](O)c1cc(Cl)cc(Cl)c1O | 0.589 (inactive) | 0.682 | -1.84 | -3.71 (inactive) | 0.161 (inactive) | 0.377 (inactive)
10 | Cc1ccc(C(C)CC(O)C2C=CC3C(=O)N(c4ccccc4)C(=O)C3N2Nc2ccc([N+](=O)[O-])cc2)o1 (centres undefined) | 0.099 (inactive) | 0.839 | -1.1 | -3.75 (inactive) | 0.161 (inactive) | 0.568 (inactive)
11 | COc1ccc(C(=O)Nc2ccc(CN3C(=O)[C@@]4(O[C@@H](CC(=O)N5CCC[C@H]5CO)[C@H]([Si](C)(C)c5ccc(OC)cc5)[C@H]4C)c4ccccc43)cc2)cc1 | 0.135 (inactive) | 0.703 | -0.183 | -3.33 (inactive) | -0.0567 (inactive) | 0.829 (inactive)
12 | COC(=O)c1c(CC[C@@H](CO)NC(=O)N2CCC[C@H]2Cn2cc(-c3ccccn3)nn2)oc(C(C)=O)c1C(=O)OC | 1.82 (inactive) | 0.667 | -1.04 | -2.59 (inactive) | -0.828 (inactive) | -0.692 (inactive)
13 | CCCC=C(CCC)[C@@H](NS(=O)(=O)c1cccs1)c1ccc(C(=O)OC)cc1 | 0.219 (inactive) | 0.507 | -0.677 | -3.19 (inactive) | -0.284 (inactive) | 0.0089 (inactive)
14 | O=C(c1ccccc1)N1Cc2ccccc2[C@@H]2OC(c3ccc(OCCCO)cc3)=N[C@]2(Cc2ccccc2)C1=O | 1.67 (inactive) | 0.576 | -2.2 | 1.01 (inactive) | 0.103 (inactive) | -0.3 (inactive)
15 | COc1cc2c(cc1OC)CN(C(=O)[C@@H]1[C@H]3C(=O)O[C@H](c4ccccc4)[C@H](c4ccccc4)N3[C@H](c3ccc(O)cc3)[C@@]13C(=O)Nc1ccc(C#CC4(O)CCCCCC4)cc13)CC2 | 0.479 (inactive) | 0.774 | -0.489 | -1.53 (inactive) | 0.263 (inactive) | 0.812 (inactive)
16 | C[N+](C)(C)CCCC[C@@H]1NC(=O)[C@@H]2C[C@H](C(=O)NCCCCCN)[C@H](c3cccc(OCCO)c3)N2C1=O | -0.442 (inactive) | 0.572 | 0.137 | -3.6 (inactive) | -0.86 (inactive) | -0.231 (inactive)
17 | COCCCN1C(=O)[C@@]2(c3ccc([N+](=O)[O-])cc3)CC(=O)N(C3CCCCC3)[C@@H]2c2ccc(CO)cc21 | 0.0996 (inactive) | 0.154 | -0.599 | -0.329 (inactive) | 0.0889 (inactive) | 0.133 (inactive)

Row | SMILES | composite z-score [1] | composite z-score (XIP peptide (Xip251-270)) | z-score [2] | z-score [3] | z-score [4] | z-score [5]
18 | C=C(COC)/C(=C/C[C@@H](OC(C)=O)c1ccc(CO)o1)c1cnc2ccccc2c1 | 1.12 (inactive) | 0.797 | -1.35 | -4.13 (inactive) | -0.154 (inactive) | -0.323 (inactive)
19 | COCCCNC(=O)[C@@]1(Cc2ccccc2N=[N+]=[N-])N=C(c2ccc(OCCCO)cc2)O[C@H]1c1ccccc1N=[N+]=[N-] | 0.0041 (inactive) | 0.771 | -2.43 | -2.81 (inactive) | -0.559 (inactive) | -0.225 (inactive)
20 | CC(C)(C)OC(=O)CC[C@@]1(C(=O)NCC(O)CO)N=C(c2ccc(OCCCO)cc2)O[C@@H]1c1ccccc1N=[N+]=[N-] (some centres undefined) | 1.01 (inactive) | 0.795 | -1.86 | -4.43 (inactive) | -0.436 (inactive) | -0.65 (inactive)
21 | COc1ccc([Si](C)(C)[C@H]2[C@H](CCO)O[C@@]3(C(=O)N(C)c4c(Br)cc(C)cc43)[C@@H]2C)cc1 | 0.307 (inactive) | 0.837 | -2.71 | -5.78 (inactive) | -1.08 (inactive) | -1.73 (inactive)
22 | CCCC=C(CCC)[C@@H](NC(=O)Oc1ccc(F)cc1)c1ccc(C(=O)OC)cc1 | 0.814 (inactive) | 0.302 | -0.476 | -0.734 (inactive) | 0.239 (inactive) | 0.34 (inactive)
23 | COCCOC(=O)N1C(=O)[C@@]2(c3cc(C#CC4=CCCCC4)ccc31)[C@H](C(=O)Nc1nc3ccccc3s1)[C@H]1C(=O)O[C@H](c3ccccc3)[C@H](c3ccccc3)N1[C@@H]2c1ccc(OCCO)cc1 | -0.555 (inactive) | 0.467 | -1.52 | 3.78 (inactive) | -0.0093 (inactive) | 0.303 (inactive)
24 | CCCCC(O)C1C=CC2C(=O)N(c3ccccc3)C(=O)C2N1Nc1ccccc1F (centres undefined) | 0.335 (inactive) | 0.744 | 1.01 | -3.4 (inactive) | 0.772 (inactive) | -0.0522 (inactive)
25 | O=C1c2ccccc2[C@@]2(Cc3ccccc3N(CCN3CCOCC3)C2=O)[C@H](c2ccc(CO)cc2)N1Cc1ccccc1 | -0.178 (inactive) | 0.206 | -0.119 | -0.421 (inactive) | -0.305 (inactive) | -0.0278 (inactive)
26 | COc1cc2c(cc1OC)CN(C(=O)[C@H]1[C@@H]3C(=O)O[C@@H](c4ccccc4)[C@@H](c4ccccc4)N3[C@@H](c3ccc(O)cc3)[C@]13C(=O)Nc1ccc(C#CCNC(N)=O)cc13)CC2 | -0.564 (inactive) | 0.497 | -0.599 | -1.24 (inactive) | -0.192 (inactive) | -0.245 (inactive)
27 | CC(C)(C)OC(=O)CC[C@]1(C(=O)NCC(O)CO)COC(c2ccc(OCCCO)cc2)=N1 (some centres undefined) | 0.273 (inactive) | 0.151 | -0.104 | -3.95 (inactive) | 0.505 (inactive) | 0.437 (inactive)
28 | O=C1NC(=O)C2C1C=CC(C(O)C(c1ccccc1)c1ccccc1)N2Nc1ccc(Cl)cc1Cl (centres undefined) | 0.69 (inactive) | -0.0049 | -0.289 | -4.15 (inactive) | 0.735 (inactive) | 0.889 (inactive)
29 | CCCCCN1CC=CC23O[C@@H]4/C=C\CCCOC(=O)C4[C@H]2C(=O)N(CCCO)[C@@H]3C1=O (some centres undefined) | 1.75 (inactive) | 0.772 | -0.332 | -5.09 (inactive) | -0.297 (inactive) | -0.426 (inactive)
30 | CC(C)C(=C=CC[C@@H](O)c1ccccc1OCCO)CCO | 0.305 (inactive) | -0.161 | -0.637 | -2.91 (inactive) | -0.306 (inactive) | 0.231 (inactive)
31 | C=CCOC(=O)[C@H]1[C@@H]2C(=O)O[C@@H](c3ccccc3)[C@@H](c3ccccc3)N2[C@@H](c2ccc(OCCOC(=O)[C@@H]3C[C@@H]4C(=O)N[C@@H](CCCC[N+](C)(C)C)C(=O)N4[C@@H]3c3ccc(O)cc3)cc2)[C@]12C(=O)Nc1ccccc12 | 0.543 (inactive) | 0.637 | 0.327 | 6.39 (inactive) | -0.75 (inactive) | -0.282 (inactive)
32 | CN1C(=O)C2C=CC(C(O)c3cc(C(F)(F)F)cc(C(F)(F)F)c3)N(N3CCCCC3)C2C1=O (centres undefined) | 0.11 (inactive) | 0.289 | -0.0782 | -4.54 (inactive) | -1.22 (inactive) | -1.63 (inactive)
33 | CCCCCC1=C2CNC(CCC)(C(=O)OC)C=C2C(C)C1=O (centres undefined) | 0.455 (inactive) | -0.0874 | -0.175 | -6.92 (inactive) | 0.138 (inactive) | 0.466 (inactive)
34 | COc1cc(CO)cc(I)c1O[C@H]1C=C(C(=O)NCCO)C[C@@H](N(CCN2CCOCC2)C(=O)C2CCOC2)[C@@H]1O (some centres undefined) | 0.384 (inactive) | 0.551 | 0.199 | -7.57 (inactive) | -0.182 (inactive) | 0.246 (inactive)
